Bioassay records from PubChem.
TSG101-PTAP inh: blocks PTAP/TSG101 interaction to inhibit HIV-1 budding. Potency, µM (highest dose often 115 µM), inactives show top-dose activity change, negative = inhibition, most hits filed as inhibitors. 340,000 tested, under 10 active. Q99816. Fluorescence polarization, FITC-PTAP peptide / Tsg101 binding. AID 493005; active means well fitted inhibition curve with a large enough effect in the main read-out, with a control signal flat, not every such curve was filed as active; inconclusive means small, poorly fitted or top-dose-only effect, or effect the other way, or a change in a side signal; inactive means no such curve, though single readings can be large or run the other way; further: potency means the concentration at half of the fitted maximal effect; % of control where 0% means no effect
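Compounds were pin-transferred onto Tsg101 binding domain (10 uM final) in HEPES pH 7.5 buffer, then FITC-PTAP peptide was added at 50 nM final. After 20 min at RT, polarization reported peptide displacement across a qHTS concentration series.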
DRD3 antagonist: D3 dopamine receptor (human) antagonism; 360,000 tested, 2.5% active; D3R cells, DiscoveRx beta-arrestin luminescence, antagonist mode; active compounds read low; AID 652054; P35462; max response, negative = inhibition, %; in the data active means max response below about -50%; inconclusive means no clear call, values can overlap the other calls; further: on the % scale 0 is the no-effect control and ±100 the full control effect
Target sequence (P35462 whole entry, looked up): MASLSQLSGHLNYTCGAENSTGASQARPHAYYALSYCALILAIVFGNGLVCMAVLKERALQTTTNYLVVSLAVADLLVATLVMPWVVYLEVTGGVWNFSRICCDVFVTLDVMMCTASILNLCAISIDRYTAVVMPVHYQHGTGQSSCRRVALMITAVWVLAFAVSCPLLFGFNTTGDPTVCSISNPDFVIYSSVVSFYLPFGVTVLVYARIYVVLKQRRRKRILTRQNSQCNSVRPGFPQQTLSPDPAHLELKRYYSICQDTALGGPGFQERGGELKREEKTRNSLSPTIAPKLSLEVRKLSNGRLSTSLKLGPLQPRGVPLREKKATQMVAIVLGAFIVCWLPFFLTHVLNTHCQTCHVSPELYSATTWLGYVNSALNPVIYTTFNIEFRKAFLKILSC
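Cells plated overnight at 1500 cells/well, then exposed to library compounds with dopamine controls for 90 minutes at 37 degrees C. DiscoveRx reagent added for 30–60 minutes at room temperature; luminescence read, quantitative HTS format.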
Rango release inh: inhibition of RanGTP-driven Rango-importin beta dissociation | O95149+P62826 | Potency, µM (titrated, usually from 46.1 µM), for the others: at the top dose activity change, negative = inhibition | Biochemical FRET Rango-importin beta, RanGTP-induced dissociation | 340,000 tested, 0.071% active | AID 540253; further: potency means the concentration at half of the fitted maximal effect; % of control where 0% means no effect; nearly all actives have a fitted effect of over 45% in size
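Compounds sat 5 min at room temperature with 0.1 uM Rango biosensor plus 0.25 uM importin beta, then FRET pre-read. RanGTP-RCC1 (0.6 uM Ran, 2mM GTP, 0.2 uM RCC1) added for 45 min, and the CFP/YFP post-read measured blocked complex dissociation.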
Rango complex inh: prevents formation of the Rango-importin beta complex. Rango CFP/YFP FRET sensor + importin beta, 45 min. Potency, µM (titrated, usually from 92.2 µM), for inactives: at the highest dose inhibition of complex formation. 340,000 tested, 0.031% active. AID 540263;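 further: potency means the concentration at half of the fitted maximal effect; 0% = DMSO wells and 100% = buffer wells lacking importin beta; nearly all actives have a fitted effect of over 15% in size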
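Inhibition scored from the CFP 486 nm/YFP 530 nm FRET ratio 45 min after adding 0.125 microM importin beta to 50 nM Rango biosensor preincubated 5 min with compound (room temperature, PBS with DTT, Tween-20, BSA). No-importin wells as positive control.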
DRD3 agonist: agonists of human D3 dopamine receptor; max activation, %; 410,000 tested, 0.58% active; P35462; D3R DiscoveRx beta-arrestin cells, luminescence, 90 min; in the data active means max activation above about 30%; further: 0% is about no effect
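Agonist mode: compounds and dopamine controls were applied to plated cells for 90 min at 37 degrees C after an overnight attachment at 1500 cells/well. Luminescent read-out followed 30 - 60 minutes at room temperature with DiscoveRx detection reagent.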
Mm-Cpn inhibitor: blocks the Methanococcus maripaludis chaperonin Mm-Cpn. 330,000 tested, 0.031% active. Potency, µM (highest dose often 76.9 µM), without a hit: at the top dose activity, negative = inhibition, hits mostly inhibitors. purified Mm-Cpn ATPase, ADP Transcreener TR-FRET; active means well fitted inhibition curve with a large enough effect; inconclusive means small, poorly fitted or top-dose-only effect; further: potency means the concentration at half of the fitted maximal effect; on the % scale 0 is the no-effect control and ±100 the full control effect; nearly all actives have a fitted effect of over 80% in size
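ATPase turnover read by TR-FRET ADP competition (Eu cryptate antibody/ADP-d2, 665/590 nm): 10uM ATP final, 25nM Mm-CPN final, 30 min 37degC after 10-min compound preincubation, pH 7.4 Tris/KCl/MgCl2/DTT buffer.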
* = called active by the depositor; [ ] = dose if it differs, or a comment. This is a sample that favours compounds with a hit; in the whole collection about 2.9% have one here. Unless noted, the call rests on the fitted dose curve.

Screening CCCc1c(-c2cccc(Cl)c2)ncn1Cc1cccc(-c2ccccc2)c1 returned DRD3 antagonist -19 and DRD3 agonist 52*.
Screening COc1ccc(C(=O)NCc2ccc3c(c2)CCN3C(C)=O)cc1OC returned DRD3 agonist 6.
COc1ccc(Cl)cc1C(=O)NCCN(C)C was read as TSG101-PTAP inh -6%, DRD3 antagonist -72*, Rango release inh -2%, Rango complex inh inconclusive, DRD3 agonist -4 and Mm-Cpn inhibitor 1%.
For CC(C)(C)c1ccc(O)c(N=Cc2cc3c(cc2[N+](=O)[O-])OCO3)c1 the results were TSG101-PTAP inh -1%, DRD3 antagonist -7, Rango release inh 2%, Rango complex inh 3%, DRD3 agonist 8 and Mm-Cpn inhibitor 0%.
Screening c1cnc2c(C3NCCc4c3[nH]c3ccccc43)cccc2c1 (stereo unspecified) returned TSG101-PTAP inh 2%, DRD3 antagonist -87*, Rango release inh 3%, Rango complex inh -2% and DRD3 agonist -59.
`Cc1ccc2nc(Cl)c3cc(C(=O)NCCCN4CCCC4)sc3c2c1` gave TSG101-PTAP inh -3%, DRD3 antagonist -59*, Rango release inh -7%, Rango complex inh 6%, DRD3 agonist -11 and Mm-Cpn inhibitor 1%.
For CCCCN1C(=O)C(O)(c2c[nH]c3ccccc23)c2cc(Br)ccc21 (stereo unspecified) the results were DRD3 agonist 2.
For O=C1N(CN2CCN(c3cccc(Cl)c3)CC2)c2ccccc2C12OCCCO2 the results were TSG101-PTAP inh 2%, DRD3 antagonist -83*, Rango release inh 0%, Rango complex inh -1%, DRD3 agonist -30 and Mm-Cpn inhibitor -1%.
Screening COC1CCCCC1Nc1ccc(C)c(C)c1 (stereo unspecified) returned TSG101-PTAP inh -7%, DRD3 antagonist -5, Rango release inh 10%, Rango complex inh -4%, DRD3 agonist 13 and Mm-Cpn inhibitor -2%[15.4 µM].
Screening O=C(Nc1cccc2c(=O)cc(-c3nn[nH]n3)oc12)c1ccc(OCCCCc2ccccc2)cc1 returned DRD3 agonist -10.
Cc1cc(-c2nnc3n2N=C(C(C)(C)C)CS3)n[nH]1 was read as TSG101-PTAP inh 1%, DRD3 antagonist -52*, Rango release inh -9%, Rango complex inh -1%, DRD3 agonist -7 and Mm-Cpn inhibitor 3%.
`c1ccc(-c2nnc(SCCC3OCCCO3)o2)cc1` gave TSG101-PTAP inh -3%, DRD3 antagonist 13, Rango release inh -9%, Rango complex inh 1%, DRD3 agonist 103* and Mm-Cpn inhibitor -1%.
For COc1ccc(N(CC(=O)NCCc2cccc(C)c2)S(=O)(=O)c2c(C)nn(C)c2C)cc1 the results were DRD3 agonist -2.
Screening CC(O)[C@H]1CC[C@H]2[C@@H]3CC[C@@H]4C[C@@H](O)CC[C@]4(C)[C@H]3CC[C@]12C (stereo partly specified) returned DRD3 agonist 13.
Screening Cc1cc(C)cc(N2CCn3c2nc2c3c(=O)n(C/C=C/c3ccccc3)c(=O)n2C)c1 returned DRD3 agonist -9.
For CC(C)Nc1nc(NC(C)C)nc(N(C)N)n1 the results were TSG101-PTAP inh 0%, DRD3 antagonist -53*, Rango release inh 1%, Rango complex inh 3%, DRD3 agonist -10 and Mm-Cpn inhibitor 2%.
For CC(C)(C)n1cnc2cc(NS(=O)(=O)c3ccccc3)ccc21 the results were TSG101-PTAP inh -2%, DRD3 antagonist 10, Rango release inh 1%, Rango complex inh -1%, DRD3 agonist -3 and Mm-Cpn inhibitor 0%.
